Assay outcomes deposited in PubChem BioAssay by National Center for Advancing Translational Sciences (NCATS).
KB-3-1 cytotox: qHTS assay for MDR1-selective chemotherapeutics: Primary screen using the parental adenocarcinoma cell KB-3-1 | KB-3-1 viability, CellTiter-Glo ATP luminescence, 72 h | Potency, µM (doses to about 46.1 µM), hits mostly cytotoxic | 400,000 compounds, 1.4% hits; also: potency is read from the fitted curve at half-maximal effect; % is scaled to controls: 0 for no effect and ±100 for the full control effect; nearly all actives have a fitted effect of over 60% in size
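Multi-concentration cytotoxicity screen in KB-3-1 cells grown in DMEM lacking phenol red with 10% FBS. After 72 h at 37 °C with compound, ATP-dependent luminescence was recorded.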
KB-V1 cytotox: qHTS assay for MDR1-selective chemotherapeutics: Primary screen using the drug-selected MDR subline cells KB-V1 | AID 1347076, 2019 | 400,000 compounds, 3.4% hits | KB-V1 MDR cells viability, CellTiter-Glo, 72 h | Potency, µM (series often up to 46.1 µM), hits mostly cytotoxic; also: potency is read from the fitted curve at half-maximal effect; % is scaled to controls: 0 for no effect and ±100 for the full control effect; nearly all actives have a fitted effect of over 60% in size
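Following 72 h at 37 degrees C with compound, KB-V1 cell viability was read by CellTiter-Glo luminescence, medium being phenol-red-free DMEM plus 10% FBS; concentration-response parameters came from normalized, curve-fitted qHTS data.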
DRD3 antagonist: qHTS of D3 Dopamine Receptor Antagonist: qHTS; max response, negative = inhibition, %; 360,000 compounds, 2.5% hits; D(3) dopamine receptor (Homo sapiens), P35462; D3R cells, DiscoveRx beta-arrestin luminescence, antagonist mode; hits give low values; in the data active = max response below about -50%; inconclusive = no clear call, values can overlap the other calls; also: % is scaled to controls: 0 for no effect and ±100 for the full control effect
Target sequence (P35462 whole entry, looked up): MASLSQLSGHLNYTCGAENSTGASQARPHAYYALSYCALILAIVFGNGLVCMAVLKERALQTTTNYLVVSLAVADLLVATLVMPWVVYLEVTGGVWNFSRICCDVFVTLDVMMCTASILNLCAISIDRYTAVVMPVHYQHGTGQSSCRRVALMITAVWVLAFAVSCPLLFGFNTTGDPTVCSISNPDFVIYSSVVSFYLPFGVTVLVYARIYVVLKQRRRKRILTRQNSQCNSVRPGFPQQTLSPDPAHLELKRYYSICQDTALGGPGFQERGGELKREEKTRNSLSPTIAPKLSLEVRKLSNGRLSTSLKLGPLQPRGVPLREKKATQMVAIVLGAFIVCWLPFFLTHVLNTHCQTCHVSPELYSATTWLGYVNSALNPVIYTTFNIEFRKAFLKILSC
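Cells expressing the human receptor were seeded at 1500 cells/well, incubated overnight at 37 degrees C in 5% CO2, then exposed to library compounds with dopamine controls for 90 minutes at 37 degrees C before luminescent detection.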
D3 ag: qHTS of D3 Dopamine Receptor Agonist: qHTS. 410,000 compounds, 0.58% hits. AID 652048, 2013. max activation, %. D3R DiscoveRx beta-arrestin cells, luminescence, 90 min; in the data active = max activation above about 30%; also: 0% is about no effect
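Agonist mode: compounds and dopamine controls were applied to plated cells for 90 min at 37 degrees C after an overnight attachment at 1500 cells/well. Luminescent read-out followed 30 - 60 minutes at room temperature with DiscoveRx detection reagent.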
SW480 rerep: A quantitative high throughput screen for small molecules that induce DNA re-replication in SW480 colon adenocarcinoma cells; SW480 DNA re-replication, Hoechst DNA content imaging, 48 h; Potency, µM (top dose mostly 46.1 µM), for the others: top-dose re-replication activation, actives largely listed as activators; 340,000 compounds, 1.8% hits; also: potency is read from the fitted curve at half-maximal effect; % of control where 0% means no effect; nearly all actives have a fitted effect of over 55% in size
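Compounds, transferred as 23 nL by pin tool, were incubated with cells for 48 hr; DNA content per nucleus was then quantified by Hoechst staining and fluorescence plate imaging.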
MCF10A rerep: A quantitative high throughput screen for small molecules that induce DNA re-replication in MCF 10a normal breast cells | MCF 10A DNA re-replication, Hoechst nuclear intensity, 48 h | Potency, µM (titrated, usually from 46.1 µM), for the others: at the top dose activity, positive = re-replication, usual class: activators | 350,000 compounds, 2.9% hits | AID 624296, 2012; also: potency is read from the fitted curve at half-maximal effect; % of control where 0% means no effect; nearly all actives have a fitted effect of over 50% in size
* = called active by the depositor; i = inactive; ? = inconclusive; · = not tested or not shown; ! = not active in a repeat. Compounds with a hit are over-represented: about 8.9% of the library has one in this group of screens. Unless noted, calls follow the shape of the dose curve; as a rule, active = well fitted curve in the direction sought with a large enough effect; inconclusive = small, poorly fitted or top-dose-only effect, or another doubt; inactive = no such curve, though single readings can be large; an effect the other way counts as inactive or inconclusive.

SMILES	KB-3-1 cytotox	KB-V1 cytotox	DRD3 antagonist	D3 ag	SW480 rerep	MCF10A rerep
Fc1ccc(NC(=S)N/N=C/c2ccc(F)c(F)c2)cc1	i	i	0	-4	-5%	-3%
C[C@H](CO)N1C[C@H](C)[C@H](CN(C)S(=O)(=O)c2cccc(F)c2)OCc2ccccc2-c2c(n(C)c3ccccc23)C1=O	23µM*	i	-13	5	·	·
COCCC(=O)N1CCC(Oc2ccc(C(=O)NC3Cc4ccccc4C3)cc2)CC1	i	4.1µM*	10	2	2%	13%
c1ccc(CN2CCN(c3nc4ccccc4n4cnnc34)CC2)cc1	i	i	-135*	-23	?	?
Cc1ccc(Cl)cc1N1CCN(C(=O)c2cc(S(=O)(=O)N3CCCCC3)cn2C)CC1	i	i	·	-9	·	·
CCn1cc(CN2CCC(C(=O)Nc3ccc(Oc4ccccc4F)cc3)CC2)c(C)n1	i	?	?	-12	?	21µM*
CC1Cc2ccccc2N1S(=O)(=O)c1ccc2c(c1)n(C)c(=O)c(=O)n2C (centres undefined)	i	16µM*	-20	10	1%	16%
CC(C)N1C(=O)/C(=C/c2nc3ccccc3c(=O)n2-c2ccccc2)c2ccccc21	?	?	8	-12	?	16µM*
CC1CCN(c2nc3ccc(C(=O)NCCCN4CCCCC4C)cc3s2)CC1 (centres undefined)	i	i	-20	-4	21µM*	26%
NC(Cc1ccccc1)C(=O)O (centres undefined)	·	·	·	9	·	·
Cc1c(C(=O)OC/C(O)=C(\C#N)c2nc3ccccc3[nH]2)oc2ccccc12	i	i	?	-1	?	15µM*
CCOC(=O)c1c(N)n(-c2cc(C)cc(C)c2)c2nc3ccccc3nc12	i	?	·	1	·	·
CC(=O)c1nnn(-c2nc(N)nc(N(c3ccccc3)c3ccccc3)n2)c1C	i	10µM*	9	1	-9%	0%
CC1CCCCN1S(=O)(=O)c1ccc2[nH]c(=O)cc(C(=O)NCCc3ccc(Cl)cc3)c2c1 (centres undefined)	·	·	·	15	·	·
c1ccc(COc2cccc(-c3cc4nc(NCCc5ccncc5)ccn4n3)c2)cc1	?	i	77	88*	·	·
CCOc1ccc(NC(=O)Cn2nnc(C(=O)NCCc3ccccc3)c2N)cc1	i	?	·	2	·	·
Cc1ccc(S(=O)(=O)n2nc(-c3ccco3)nc2NCc2ccc(N(C)C)cc2)cc1	?	i	·	-15	·	·
CC(Oc1ccc(Cl)cc1)C(=O)Nc1sccc1C(N)=O (centres undefined)	i	9.2µM*	5	6	3%	23%
COc1ccc(C2C(Oc3ccccc3C)C(=O)N2Cc2ccc(F)cc2)cc1OC (centres undefined)	?	?	-69*	-11	-3%	2%
CN(C(=O)CSc1nnc(COc2ccccc2)o1)c1ccccc1	i	i	·	5	·	·
CCn1c(=N)n(CC(=O)c2ccc(OC)c(OC)c2)c2ccccc21	i	13µM*	17	-9	-5%	-7%
COc1ccc(Cn2ccnc2SCC(=O)Nc2ccc3c(c2)OCCO3)cc1	·	·	·	2	·	·
COc1ccc(OC)c(-c2cc(C(=O)Nc3c(C)nn(Cc4ccccc4C)c3C)no2)c1	i	i	21	33*	8%	-13%
O=C(CNC(=O)C1CCCCC1)OCC(=O)c1cccc(Cl)c1	i	i	-13	-3	-6%	3%
